These results are taken from PubChem BioAssay AID2685 (National Center for Advancing Translational Sciences (NCATS), 2010).

About 2,100 (0.66%) of roughly 320,000 compounds were called active. About 53% were inconclusive and are not listed. Calls follow the shape of the dose curve; as a rule, active = well fitted inhibition curve with a large enough effect in the signal ratio, with a control signal flat (not every such curve was filed as active); inconclusive = small, poorly fitted or top-dose-only effect, or effect the other way, or a change in a side signal; inactive = flat fitted curve, though single readings scatter; the % refers to the signal ratio. For the sample, actives were picked, then their nearest neighbours and some compounds at random.
Potency is read from the fitted curve at half-maximal effect.

This assay can be described thus: qHTS Assay for Lipid Storage Modulators in Drosophila S3 Cells.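 As to cell number change: cells counted by Cell Tracker Red CMTPX staining in the red channel.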 As to conditions: BODIPY lipid droplet fluorescence, 18-24 h, cells fed with added oleic acid; cell number change: measured here: cell count max response; series mostly up to 46.1 µM. In outline:
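Drosophila S3 cells got compounds at several concentrations plus oleic acid (400 uM solution). Laser-scanning cytometry with 488 nm excitation read lipid droplets at 500-530 nm and cells at 575-640 nm. Percent activity was relative to 20 uM Triacsin C.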
(In general: qHTS replaces the single test concentration by a dilution series.)
As for `O=C(CSc1nnc(COc2ccccc2)o1)N1CCN(c2ccccc2)CC1`, the Potency entry was “inactive” and the cell number change was 3.22%.

As for `CS(=O)(=O)Nc1ccc(S(=O)(=O)NCCc2ccccc2)cc1`, the Potency result is “inactive”.

As to `CC/C(O)=C(/C#N)c1nnc2n1CCCCC2`, the Potency result was “inactive” and the cell number change was 8.5%.

In the case of `CCc1ccc(/C=C(\C)C(=O)c2c(C)cc(C)[nH]c2=O)cc1`, the Potency result is “inactive” and the cell number change was found to be -0.605%.

Turning to `COc1cccc(NC(=O)C2CCC(CNC(=O)[C@@H]3Cc4ccccc4CN3)CC2)c1` (some centres undefined), the Potency entry is “inactive” and the cell number change is 0.236%.

Consider `O=C(c1cccnc1)N1CCN(S(=O)(=O)c2ccc(Cl)cc2)CC1`, for which the Potency entry was “inactive” and the cell number change was -4.89%.

Turning to `COc1ccc(NC(=O)c2nc(SC)ncc2Cl)cc1`, the Potency entry is “inactive”.

Regarding `CCOC(=O)c1cccc(NS(=O)(=O)Cc2ccccc2)c1`, the Potency entry was “inactive” and the cell number change was -5.1%.

As for `O=[N+]([O-])c1cccc(-c2ccc(C(=S)N3CCOCC3)o2)c1`, the Potency entry was “inactive” and the cell number change is 15.8%.

In the case of `O=C(CCC(=O)c1ccccc1)NCCc1c[nH]c2ccccc12`, the Potency result is “inactive” and the cell number change is -0.682%.

Turning to `CC(C)OC(=O)n1c(=S)oc2ccccc21`, the Potency result is “inactive” and the cell number change amounted to -3.93%.

For the compound `CCOc1ccc(/C=N/n2nnnc2N)cc1O`, the Potency entry was “inactive” and the cell number change was 23.4%.

For the compound `COc1cc(/C=C2/C(=N)N3N=C(C)SC3=NC2=O)ccc1OS(=O)(=O)c1ccc(C)cc1`, the Potency entry is “inactive” and the cell number change came to -5.04%.

For the compound `O=C(NCCc1ccc(Cl)cc1)c1ccc(CS(=O)Cc2ccc(Cl)cc2)o1` (centres undefined), the Potency entry is “inactive”.

For `COc1ccc(C2CC2/C(C)=N/OC(=O)c2cccs2)cc1` (centres undefined), the Potency entry is “inactive”.

Take `O=C(Cc1ccccc1)Nc1nnc(-c2cccc([N+](=O)[O-])c2)s1`: the Potency result was “inactive” and the cell number change was -4.06%.

Regarding `O=C(Nc1c2c(nn1-c1ccccc1)CS(=O)C2)c1ccco1` (centres undefined), the Potency entry was “inactive” and the cell number change was -4.99%.

As to `COc1ccccc1C(CNC(=O)c1cc(C)nc2ccccc12)N(C)C` (centres undefined), the Potency result was “inactive” and the cell number change was 9.21%.

As to `FC(F)(F)c1cccc(NC(=S)NC2CCCC2)c1`, the Potency is 18.4 µM (active) and the cell number change was -29.3%.

As for `O=C(NCC1CC1)c1onc(CSc2nc3ccccc3[nH]2)c1C(=O)NCC1CC1`, the Potency is 11.6 µM (active) and the cell number change came out at -10.5%.

Turning to `Cc1nn(C)c(Cl)c1CN1CCN(CCC(C)C)C(CCO)C1` (centres undefined), the Potency result was “inactive” and the cell number change is 11.3%.

With `N#Cc1ccc(OCc2ccc(C(=O)O)o2)cc1`, the Potency result is “inactive” and the cell number change is -20.7%.

As for `CC(Oc1cc2oc(=O)c3c(c2cc1Cl)CCC3)C(=O)NCCCN1CCCC1=O` (centres undefined), the Potency was 1.64 µM (active) and the cell number change was -19.6%.

`O=C(CCN1CCN(C(=O)c2ccccc2)CC1)c1ccc(Br)cc1`: the Potency entry was “inactive” and the cell number change is 16%.

Turning to `NNC(=O)COc1ccc2oc3c(c2c1)CCCC3`, the Potency entry is “inactive” and the cell number change was 10.5%.

For `Cc1ccc([N+](=O)[O-])cc1NC(=O)CN(C)CCOc1ccccc1`, the Potency entry is “inactive” and the cell number change is 12%.

As for `CC(=O)Nc1sc(C)c(C)c1CN1CCN(S(=O)(=O)c2ccccc2)CC1`, the Potency entry was “inactive”.
